A short description of assay [1]: compounds altering circadian rhythm period length – cell-based, LOPAC library, luminescence reporter (AID 2774).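 Note: values are relative to mean of DMSO wells on each plate.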 The settings on record: circadian reporter cells, at 7 µM, actives lie on both sides.
The nature of assay [2]: compounds altering viability of human ES cells (AID 493140).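 Note: cells exposed to compounds for four days before counting.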 As to conditions: human embryonic stem cell survival screen; stronger effect = higher value.
A short description of assay [3]: P. berghei load reduction in hepatocytes – cell-based, HepG2, luciferase luminescence, HepG2 viability, primary screen (AID 624349; in the data active = parasite load remaining mostly below about 12%, no sharp cut-off; inactive = mostly above about 10%;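 note: 100% = mean of DMSO negative control wells on the same plate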). The settings on record: P. berghei liver stage in HepG2, luciferase luminescence, concentration not given here; parasite load remaining: stronger effect = lower value; viability: measured here: HepG2 viability without parasites.
In assay [4] the test system is Hepatitis C virus NS3 helicase. Nature of the assay: blockers of NS3h binding to ssDNA – biochemical, fluorescence polarization, LOPAC1280 library, primary screen (AID 687035; in the data active = inhibition above about 37%). The settings on record: Purified HCV NS3 helicase, Cy5-dT15 ssDNA binding fluorescence polarization; stronger effect = higher value; concentration not given here.
A short description of assay [5]: compounds altering Cy5-DNA-NS3h complex signal – biochemical, LOPAC1280, artefact control for HCV NS3 helicase inhibitor project (AID 687037). As to conditions: Cy5-DNA-NS3h complex fluorescence interference counterscreen.
Assay [6] can be described thus: Wnt pathway potentiators raising nuclear beta-catenin – imaging, WNT3A-conditioned medium, mouse C2C12, NPC library, primary screen (AID 1117326; in the data active = nuclear beta-catenin stimulation mostly above about 4.2%, no sharp cut-off; inactive = mostly below about 10%). The settings on record: stronger effect = higher value.
Assay [7] can be described thus: signal quenchers or enhancers, Cy5 substrate/SSB – biochemical, NIH Clinical Collection, E. coli SSB, artefact control for HCV NS3 helicase inhibitor project (AID 743268). As to conditions: Cy5-oligo bound E. coli SSB, fluorescence interference.
For assay [8], the system named is Hepatitis C virus NS3 helicase. Nature of the assay: blockers of NS3h binding to DNA – biochemical, fluorescence polarization, NIH Clinical Collection, primary screen (AID 743270). As to conditions: NS3 helicase binding to Cy5-dT15 DNA, stronger effect = higher value, concentration not given here. On the technique in general: Polarisation of emitted light reports the rotation of a fluorescent probe.

The target of assay [9] is Single-stranded DNA-binding protein (Escherichia coli (strain K12)) (UniProt P0AGE0). Nature of the assay: SSB-ssDNA binding inhibitors – biochemical, fluorescence polarization, NIH Clinical Collection, counter-screen for HCV NS3 helicase inhibitor project (AID 743271; in the data active = inhibition above about 28%). As to conditions: E. coli SSB-DNA binding, stronger effect = higher value, concentration not given here.
A short description of assay [10]: compounds distorting NS3 helicase fluorescence signal – biochemical, NIH Clinical Collection, artefact control for HCV NS3 helicase inhibitor project (AID 743272).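 Note: HCV NS3 helicase with a Cy5 labelled single stranded DNA probe.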 As to conditions: fluorescence interference counterscreen, HCV NS3 helicase assay; stronger effect = lower value. In general terms: A counterscreen serves to expose hits that act by an unwanted route or on another target.

Assay [11] relates to Neuropilin-2 / VEGF-C interaction (human). The assay can be described thus: small molecules blocking Neuropilin-2/VEGF-C interaction – biochemical, microplate binding format, z-score (AID 743281). As to conditions: microplate NRP2/VEGF-C binding assay; stronger effect = lower value.

Broadly, the viability is a read-out of living cells in per cent, often relative to untreated cells. As a reminder, the inhibition is the relative decrease from the control value, in per cent.

“And” between values parts separate entries of the source, which are not always exact repeats. Equal entries are not always repeated. The source made the active and inactive calls. Unless noted, the rule behind the calls is not given here.

In the case of `C[C@]12CC[C@@H]3c4ccc(O)cc4CC[C@H]3[C@@H]1CCC2=O`, the period change in [1] was -0.125 h (inactive). Besides, the survival in assay [2] was 2.5 (inactive). Further, in assay [3], the parasite load remaining was 74.7% (inactive) and 24.8% (inactive); the viability is 91.5% and 73.5%. Further, the inhibition in [4] is -4% (inactive). Also, the fluorescence ratio (interference) in [5] was 1 (inactive). Also, the nuclear beta-catenin stimulation in assay [6] (at 10 µM) was 2.2% (inactive). The nuclear beta-catenin stimulation in [6] (stimulation, at 2 µM) is -0.2%.
`Cc1cn[nH]c1`: in assay [1], the period change is 0.23 h (inactive). Also, in assay [3], the parasite load remaining was 51% (inactive) and the viability came out at 102%. For the same compound, the inhibition in [4] was -3% (inactive). Also, the fluorescence ratio (interference) in assay [5] is 0.9 (inactive). Besides, in [6] (at 10 µM), the nuclear beta-catenin stimulation is -2.1% (inactive). Moreover, in assay [6] (stimulation, at 2 µM), the nuclear beta-catenin stimulation is -2%.
`COc1cc2nc(N3CCN(C(=O)C4COc5ccccc5O4)CC3)nc(N)c2cc1OC` (stereo unspecified): in assay [1], the period change is 0.11 h (inactive). Besides, in assay [2], the survival was 4.33 (inactive). Moreover, the inhibition in [4] is -4% (inactive); in assay [8], -1.36% (inactive); in assay [9], -2% (inactive). Besides, in assay [5], the fluorescence ratio (interference) is 1 (inactive). The fluorescence ratio was 1.06 (inactive) in assay [7] and 0.9 (inactive) in assay [10]. In addition, the nuclear beta-catenin stimulation in [6] (at 10 µM) was 38% (inactive); in assay [6] (stimulation, at 2 µM), 2.3%.
Turning to `CN1CCN(C2=Nc3ccccc3Oc3ccc(Cl)cc32)CC1`, in assay [1], the period change was -0.045 h (inactive). In assay [2], the survival is 12 (inactive). Moreover, the inhibition was -3% (inactive) in assay [4], 1.19% (inactive) in [8] and 2.21% (inactive) in assay [9]. In addition, in assay [5], the fluorescence ratio (interference) is 1 (inactive). The figures for the fluorescence ratio in assay [7] and in [10] were 0.97 (inactive) and 0.92 (inactive), respectively. For the same compound, in assay [11], the z-score was -0.0658 (inactive). Further, the nuclear beta-catenin stimulation is 1.4% (inactive) in assay [6] (at 10 µM) and -0.5% in [6] (stimulation, at 2 µM).
With `COc1ccc(C2CNC(=O)C2)cc1OC1CCCC1` (stereo unspecified), the period change in assay [1] is -0.065 h (inactive). The survival in [2] is 3.92 (inactive). Besides, the parasite load remaining in assay [3] is 73.2% (inactive) and 98.7% (inactive) and 48.7% (inactive). In addition, the viability in assay [3] was 91.9% and 79% and 67.5%. Also, the inhibition was -7% (inactive) in assay [4], 2.77% (inactive) in assay [8] and -0.1% (inactive) in assay [9]. The fluorescence ratio (interference) in [5] is 1 (inactive). The fluorescence ratio is 1.03 (inactive) in assay [7] and 0.98 (inactive) in assay [10]. Besides, the z-score in assay [11] was 0.503 (inactive). Also, the nuclear beta-catenin stimulation in assay [6] (at 10 µM) is -0.2% (inactive); in assay [6] (stimulation, at 2 µM) it was -0.4%.
Turning to `Cc1[nH]c(=O)c(C#N)cc1-c1ccncc1`, in assay [1], the period change is -0.005 h (inactive). Besides, the survival in assay [2] is 9.17 (inactive). Besides, in assay [3], the parasite load remaining is 79.2% (inactive) and 78.4% (inactive) and 15.3% (inactive). The viability in [3] is 69% and 68.9% and 65.5%. For the same compound, the inhibition in assay [4] was -3% (inactive); in assay [8] it was -4.36% (inactive); in assay [9] it was -3.18% (inactive). For the same compound, the fluorescence ratio (interference) in assay [5] was 1 (inactive). Further, the fluorescence ratio is 1.05 (inactive) in assay [7] and 1.02 (inactive) in assay [10]. Also, the z-score in [11] was 0.188 (inactive). Besides, the nuclear beta-catenin stimulation in assay [6] (at 10 µM) was 0.1% (inactive); in [6] (stimulation, at 2 µM), 0.4%.
In the case of `CNC1(C)C2CCC(C2)C1(C)C` (stereo unspecified), in assay [1], the period change was 0.19 h (inactive). The survival in assay [2] was 42 (inactive). For the same compound, in assay [3], the parasite load remaining is 95.9% (inactive) and 84% (inactive); the viability is 76% and 101%. The inhibition in [4] is 0% (inactive). The fluorescence ratio (interference) in assay [5] is 0.9 (inactive). Further, the nuclear beta-catenin stimulation in [6] (at 10 µM) was 0.3% (inactive). The nuclear beta-catenin stimulation in [6] (stimulation, at 2 µM) is -2.6%.
Turning to `C=CC(N)CCC(=O)O` (stereo unspecified), the period change in assay [1] was 0.105 h (inactive). For the same compound, in assay [2], the survival is 14.4 (inactive). Moreover, in [3], the parasite load remaining was 117% (inactive) and 83.3% (inactive) and 20.7% (inactive); the viability was 112% and 77.9% and 99.3%. Moreover, the inhibition in [4] is 0% (inactive). For the same compound, in assay [5], the fluorescence ratio (interference) is 1 (inactive). In assay [6] (at 10 µM), the nuclear beta-catenin stimulation was 1.7% (inactive). Also, in assay [6] (stimulation, at 2 µM), the nuclear beta-catenin stimulation came to 0.5%.
Turning to `COC(=O)[C@@H]1[C@H]2C[C@H]3c4[nH]c5ccccc5c4CCN3C[C@@H]2CC[C@@H]1O`, the period change in assay [1] was 0.095 h (inactive). In [2], the survival is 8.25 (inactive). In addition, in assay [3], the parasite load remaining was 80.6% (inactive) and 73.2% (inactive) and 41.3% (inactive); the viability was 101% and 81.3% and 96.5%. In addition, the inhibition in assay [4] was 0% (inactive). For the same compound, the fluorescence ratio (interference) in assay [5] was 1.1 (inactive). In addition, the nuclear beta-catenin stimulation in assay [6] (at 10 µM) is 1% (inactive). The nuclear beta-catenin stimulation in [6] (stimulation, at 2 µM) was determined as 0.4%.

Values taken from PubChem BioAssay.
